Activity calls are given as the source filed them. The calls were made as follows: active = hit-call score of the fitted dose curve at least 0.9, where 1 is the maximum; inactive = score below 0.9.
Experiments:
[1] = read-out: Interferon-gamma inducible Protein 10 (IP10), CXCL10 (gene 3627); assay: BSK_hDFCGF_IP10: BioMAP Diversity Plus: hDFCGF Assay for Interferon-gamma inducible Protein 10 (IP10) Biomarker Activity (AID 2283053); settings: primary human foreskin fibroblasts; actives raise or lower the signal
How it was run: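 Primary human foreskin fibroblasts exposed to chemicals for 24 h. IP-10 measured by ELISA; changes fitted bidirectionally against DMSO baseline.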

[2] = read-out: Urokinase-type plasminogen activator receptor (uPAR), PLAUR (gene 5329); assay: BSK_CASM3C_uPAR: BioMAP Diversity Plus: CASM3C Assay for Urokinase-type plasminogen activator receptor (uPAR) Biomarker Activity (AID 2283054); settings: primary human coronary artery smooth muscle cells; actives raise or lower the signal;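 also: cell-surface uPAR protein level quantified by ELISA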
[3] = read-out: Vascular cell adhesion molecule 1 (VCAM1), VCAM1 (gene 7412); assay: BSK_CASM3C_VCAM1: BioMAP Diversity Plus: CASM3C Assay for Vascular cell adhesion molecule 1 (VCAM1) Biomarker Activity (AID 2283055); settings: primary human coronary artery smooth muscle cells; actives raise or lower the signal;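 also: VCAM-1 protein level quantified by ELISA on the cells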
[4] = read-out: Collagen III, COL3A1 (gene 1281); assay: BSK_hDFCGF_CollagenIII: BioMAP Diversity Plus: hDFCGF Assay for Collagen III Biomarker Activity (AID 2283056); settings: primary human foreskin fibroblasts; actives raise or lower the signal
How it was run: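 ELISA read-out of collagen III from human skin fibroblast cultures sampled 24 h post-dosing. Values were derived by bidirectional fitting relative to the DMSO vehicle control.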

[5] = read-out: Epidermal growth factor receptor (EGFR), EGFR (gene 1956); assay: BSK_hDFCGF_EGFR: BioMAP Diversity Plus: hDFCGF Assay for Epidermal growth factor receptor (EGFR) Biomarker Activity (AID 2283057); settings: primary human foreskin fibroblasts; actives raise or lower the signal
How it was run: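 Primary human foreskin fibroblasts (hDFCGF system), sampled 24 h after dosing; EGFR quantified by ELISA. Bidirectional fit relative to DMSO baseline; SRB total-protein staining in parallel cultures for cytotoxicity.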

[6] = BSK_hDFCGF_Proliferation: Cell Proliferation Assessment in the BioMAP Diversity Plus: hDFCGF Assay (AID 2283059); settings: primary human foreskin fibroblasts;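 also: curves fitted for both rise and fall of signal versus DMSO baseline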
How it was run: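 Primary human foreskin fibroblasts, sub-confluent; […]; 10% TCA fix, 0.1% SRB stain, A560 total protein. Gain/loss fitted bidirectionally vs DMSO control.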

[7] = read-out: Macrophage colony-stimulating factor (MCSF), CSF1 (gene 1435); assay: BSK_hDFCGF_MCSF: BioMAP Diversity Plus: hDFCGF Assay for Macrophage colony-stimulating factor (MCSF) Biomarker Activity (AID 2283060); settings: primary human foreskin fibroblasts; actives raise or lower the signal
How it was run: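 Primary human foreskin fibroblasts dosed with chemical; 24 h later, M-CSF quantified by ELISA; curves fitted in both directions vs DMSO negative control.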

[8] = BSK_hDFCGF_SRB: Viability Assessment in the BioMAP Diversity Plus: hDFCGF Assay (AID 2283061); settings: primary human foreskin fibroblasts;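 also: cells exposed to compound for 24 h before the read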
How it was run: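 Readout is SRB absorbance at 560 nm, reflecting total protein in parallel cultures of human foreskin fibroblasts harvested 24 h after chemical dosing. Activity was fitted bidirectionally relative to DMSO.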

[9] = read-out: Monokine induced gamma interferon (MIG), CXCL9 (gene 4283); assay: BSK_hDFCGF_MIG: BioMAP Diversity Plus: hDFCGF Assay for Monokine induced gamma interferon (MIG) Biomarker Activity (AID 2283063); settings: primary human foreskin fibroblasts; actives raise or lower the signal
How it was run: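 Chemicals were added to primary human foreskin fibroblast cultures, which were sampled 24 h later. MIG levels were then quantified by ELISA and responses fitted in both directions relative to DMSO.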

[10] = read-out: Matrix Metallopeptidase 1 (MMP1), MMP1 (gene 4312); assay: BSK_hDFCGF_MMP1: BioMAP Diversity Plus: hDFCGF Assay for Matrix Metallopeptidase 1 (MMP1) Biomarker Activity (AID 2283064); settings: primary human foreskin fibroblasts; actives raise or lower the signal
How it was run: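 Primary human foreskin fibroblasts exposed to chemicals for 24 h; MMP1 measured by ELISA. Cytotoxicity tracked by SRB staining in parallel cultures; bidirectional fit relative to DMSO.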

[11] = read-out: Vascular cell adhesion molecule 1 (VCAM1), VCAM1 (gene 7412); assay: BSK_hDFCGF_VCAM1: BioMAP Diversity Plus: hDFCGF Assay for Vascular cell adhesion molecule 1 (VCAM1) Biomarker Activity (AID 2283065); settings: primary human foreskin fibroblasts; actives raise or lower the signal;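 as to AC50: VCAM-1 protein level quantified by ELISA after 24 h chemical exposure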
How it was run: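 Human foreskin fibroblast primary cells, chemical exposure 24 h; VCAM-1 by ELISA; bidirectional fit, DMSO = negative control/baseline.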

[12] = read-out: Plasminogen activator inhibitor-1 (PAI1), SERPINE1 (gene 5054); assay: BSK_hDFCGF_PAI1: BioMAP Diversity Plus: hDFCGF Assay for Plasminogen activator inhibitor-1 (PAI1) Biomarker Activity (AID 2283066); settings: primary human foreskin fibroblasts; actives raise or lower the signal
How it was run: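 Human foreskin fibroblast primary cells, 24 h chemical exposure; PAI-1 measured by ELISA. Bidirectional fitting relative to DMSO; parallel cultures stained with SRB for total protein to flag overt cytotoxicity.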

[13] = read-out: Intercellular Adhesion Molecule 1 (ICAM1), ICAM1 (gene 3383); assay: BSK_KF3CT_ICAM1: BioMAP Diversity Plus: KF3CT Assay for Intercellular Adhesion Molecule 1 (ICAM1) Biomarker Activity (AID 2283067); settings: primary human keratinocytes with fibroblasts; actives raise or lower the signal
How it was run: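 ICAM-1 levels are measured by ELISA 24 h after dosing a primary human co-culture of keratinocytes and foreskin fibroblasts. Activity in either direction is fitted relative to DMSO vehicle.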

[14] = read-out: Interferon-gamma inducible Protein 10 (IP10), CXCL10 (gene 3627); assay: BSK_KF3CT_IP10: BioMAP Diversity Plus: KF3CT Assay for Interferon-gamma inducible Protein 10 (IP10) Biomarker Activity (AID 2283068); settings: primary human keratinocytes with fibroblasts; actives raise or lower the signal
How it was run: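 In a primary skin co-culture of keratinocytes and fibroblasts, IP-10 is quantified by ELISA at 24 h after dosing. SRB staining of parallel wells monitors overt toxicity. Curves are fitted both directions against DMSO.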

[15] = BSK_KF3CT_SRB: Viability Assessment in the BioMAP Diversity Plus: KF3CT Assay (AID 2283069); settings: primary human keratinocytes with fibroblasts;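 also: total protein by sulforhodamine B staining as a cytotoxicity measure; read 24 h after compound addition; fitted for both signal gain and loss against DMSO baseline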
How it was run: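 Human keratinocyte and foreskin fibroblast co-culture exposed to chemical for 24 h. Total protein measured in parallel cultures by 0.1% sulforhodamine B staining after 10% TCA fixation, read at 560 nm; bidirectional fit relative to DMSO.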

[16] = read-out: TIMP metallopeptidase inhibitor 2 (TIMP2), TIMP2 (gene 7077); assay: BSK_KF3CT_TIMP2: BioMAP Diversity Plus: KF3CT Assay for TIMP metallopeptidase inhibitor 2 (TIMP2) Biomarker Activity (AID 2283071); settings: primary human keratinocytes with fibroblasts; actives raise or lower the signal
How it was run: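 Co-culture of human primary keratinocytes and foreskin fibroblasts, measured 24 h after chemical dosing. TIMP-2 quantified by ELISA and fitted in both directions relative to DMSO. Cytotoxicity checked in parallel cultures by SRB total-protein staining.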

[17] = read-out: Transforming growth factor beta 1 (TGFb1), TGFB1 (gene 7040); assay: BSK_KF3CT_TGFb1: BioMAP Diversity Plus: KF3CT Assay for Transforming growth factor beta 1 (TGFb1) Biomarker Activity (AID 2283072); settings: primary human keratinocytes with fibroblasts; actives raise or lower the signal
How it was run: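 Human keratinocyte/foreskin fibroblast co-culture; TGF-b1 measured by ELISA 24 h after dosing, fitted bidirectionally versus DMSO. Cytotoxicity checked in parallel cultures by total protein (SRB staining, 560 nm).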

[18] = read-out: Interleukin-1 alpha (IL1a), IL1A (gene 3552); assay: BSK_KF3CT_IL1a: BioMAP Diversity Plus: KF3CT Assay for Interleukin-1 alpha (IL1a) Biomarker Activity (AID 2283070); settings: primary human keratinocytes with fibroblasts; actives raise or lower the signal
How it was run: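 Primary human keratinocyte plus foreskin fibroblast co-culture, dosed and measured at 24 h in 96-well plates. IL-1a level quantified by ELISA; bidirectional fit relative to DMSO.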

[19] = read-out: TIMP metallopeptidase inhibitor 1 (TIMP1), TIMP1 (gene 7076); assay: BSK_hDFCGF_TIMP1: BioMAP Diversity Plus: hDFCGF Assay for TIMP metallopeptidase inhibitor 1 (TIMP1) Biomarker Activity (AID 2283062); settings: primary human foreskin fibroblasts; actives raise or lower the signal
How it was run: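 Human skin fibroblasts (primary), hDFCGF system; compound exposure 24 h; TIMP-1 by ELISA; bidirectional fit vs DMSO negative control; overt cytotoxicity by SRB in parallel wells.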

Measured: AC50

CCOP(=S)(OCC)SCSC(C)(C)C
not listed: [18] | [19]
inactive: all other assays above

CN(C)c1nc(=O)n(C2CCCCC2)c(=O)n1C
not listed: [19]
inactive: all other assays above

CCCCCCCCOC(=O)c1ccccc1C(=O)OCCCCCCCC
not listed: [10] | [18]
inactive: all other assays above

ClC(Cl)=C(c1ccc(Cl)cc1)c1ccc(Cl)cc1
inactive: [2] | [3] | [5]
active: [1] 26.4 µM | [4] 24.5 µM | [6] 5.36 µM | [7] 20 µM | [8] 18.2 µM | [9] 27.8 µM | [11] 14.1 µM | [12] 16.6 µM | [13] 20 µM | [14] 30.2 µM | [15] 27.9 µM | [16] 27 µM | [17] 32.6 µM

CCNc1nc(NC(C)C)nc(SC)n1
active: [1] 30.4 µM
not listed: [19]
inactive: all other assays above

Cc1cccc([N+](=O)[O-])c1
not listed: [10] | [18] | [19]
inactive: all other assays above

Cc1cc2c3c(c1)C(c1ccccc1)=N[C@@H](NC(=O)c1ccncc1)C(=O)N3CC2
active: [6] 11.5 µM | [12] 5.53 µM
not listed: [10] | [18]
inactive: all other assays above

O=C(N[C@H]1CN2CCC1CC2)c1cc2ccoc2cn1
not listed: [10] | [18]
inactive: all other assays above

Oc1ccc(C(c2ccc(O)cc2)(C(F)(F)F)C(F)(F)F)cc1
inactive: [2] | [5]
active: [1] 16.6 µM | [3] 31 µM | [4] 13.1 µM | [6] 12.4 µM | [7] 14.8 µM | [8] 13.7 µM | [11] 7.41 µM | [12] 12.8 µM | [13] 37.7 µM | [14] 17.3 µM | [15] 24.1 µM | [16] 21.1 µM | [17] 23.7 µM

CO/C=C(/C(=O)OC)c1ccccc1COc1cccc(C(F)(F)F)n1
active: [4] 1.75 µM | [6] 4.78 µM | [7] 7.27 µM | [8] 10.7 µM | [10] 6.92 µM | [12] 11.1 µM | [17] 5.13 µM
not listed: [18] | [19]
inactive: all other assays above

O=NN(c1ccccc1)c1ccccc1
not listed: [10] | [19]
inactive: all other assays above

ClC1=C(Cl)[C@]2(Cl)[C@@H]3[C@H]4C[C@H]([C@@H]5O[C@H]45)[C@@H]3[C@@]1(Cl)C2(Cl)Cl
active: [6] 6.6 µM
not listed: [10] | [12] | [18]
inactive: all other assays above

CCOC(=O)C(O)(c1ccc(Cl)cc1)c1ccc(Cl)cc1
active: [1] 28.5 µM | [3] 20 µM | [4] 30.2 µM | [6] 30.9 µM | [7] 20 µM | [9] 14.3 µM | [11] 26.9 µM | [12] 13.2 µM
inactive: [2] | [5] | [8] | [13] | [14] | [15] | [16] | [17]

CCC(C)c1cc([N+](=O)[O-])cc([N+](=O)[O-])c1O (stereo not drawn)
active: [2] 31.3 µM | [6] 3.85 µM | [7] 4.2 µM | [8] 7.45 µM | [12] 12 µM | [14] 3.97 µM
not listed: [10] | [18] | [19]
inactive: all other assays above

O=S(=O)(O)C(F)(F)C(F)(F)C(F)(F)C(F)(F)F
not listed: [19]
inactive: all other assays above

C=CC(N)=O
not listed: [18] | [19]
inactive: all other assays above

COS(=O)(=O)OC
not listed: [19]
inactive: all other assays above

N#Cc1ccc(N(CC(N)=O)CC(F)(F)F)cc1C(F)(F)F
not listed: [10] | [19]
inactive: all other assays above

From PubChem BioAssay (EPA / NIEHS)
